Records with an inconclusive call do not appear. A call without a number means that no potency is given here. Calls of active or inactive are those of the source. Unless noted, the call rests on the fitted dose curve; in most records, active means well fitted inhibition curve with a large enough effect; inconclusive means small, poorly fitted or top-dose-only effect; inactive means flat fitted curve, though single readings scatter.
Assays:
[1] = target: Ubiquitin carboxyl-terminal hydrolase 1 (Homo sapiens) (UniProt O94782); experiment: Inhibitors of USP1/UAF1: Pilot qHTS (AID 504865); further: nearly all actives have a fitted effect of over 35% in size; further: potency means the concentration at half of the fitted maximal effect
Ubiquitin carboxyl-terminal hydrolase 1 (Homo sapiens), sequence (O94782 whole entry, looked up): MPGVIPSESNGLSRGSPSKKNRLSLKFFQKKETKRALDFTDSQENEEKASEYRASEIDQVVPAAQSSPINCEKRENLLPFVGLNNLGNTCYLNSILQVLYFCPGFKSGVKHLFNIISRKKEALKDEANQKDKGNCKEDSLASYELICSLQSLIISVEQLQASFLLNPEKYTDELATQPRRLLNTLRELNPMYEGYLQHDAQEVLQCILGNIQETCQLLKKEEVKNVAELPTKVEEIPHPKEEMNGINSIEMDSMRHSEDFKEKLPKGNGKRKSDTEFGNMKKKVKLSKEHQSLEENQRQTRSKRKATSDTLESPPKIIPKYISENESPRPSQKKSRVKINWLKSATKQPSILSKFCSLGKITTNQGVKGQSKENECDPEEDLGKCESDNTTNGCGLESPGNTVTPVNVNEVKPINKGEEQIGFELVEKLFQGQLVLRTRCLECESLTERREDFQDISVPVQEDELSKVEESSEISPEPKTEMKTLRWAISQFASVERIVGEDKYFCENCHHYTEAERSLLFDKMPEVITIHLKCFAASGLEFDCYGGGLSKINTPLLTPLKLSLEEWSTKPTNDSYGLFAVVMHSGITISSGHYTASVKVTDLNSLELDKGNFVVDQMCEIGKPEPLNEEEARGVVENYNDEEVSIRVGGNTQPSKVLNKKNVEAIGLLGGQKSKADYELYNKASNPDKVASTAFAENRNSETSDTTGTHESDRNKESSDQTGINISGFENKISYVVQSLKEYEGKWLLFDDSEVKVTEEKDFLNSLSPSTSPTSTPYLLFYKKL
In short: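 1nM USP1/UAF1 + cpd, 15 min RT; start w/ Ub-Rho 150nM final; kinetic FL 480/540 nm, 6 reads q60 s. Buffer 50mM HEPES pH 7.8, 0.5mM EDTA, 1mM TCEP, 0.01% Tween-20, 0.1 mg/ml BSA.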

[2] = target: Glucocorticoid receptor (Homo sapiens) (UniProt P04150); experiment: qHTS assay for small molecule antagonists of glucocorticoid receptor signaling (AID 588533; active means well fitted inhibition curve with a large enough effect in the signal ratio, with a control signal flat, not every such curve was filed as active; the % refers to the signal ratio;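 further: cells stimulated with 2 nM dexamethasone as agonist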)
Glucocorticoid receptor (Homo sapiens), sequence (P04150 whole entry, looked up): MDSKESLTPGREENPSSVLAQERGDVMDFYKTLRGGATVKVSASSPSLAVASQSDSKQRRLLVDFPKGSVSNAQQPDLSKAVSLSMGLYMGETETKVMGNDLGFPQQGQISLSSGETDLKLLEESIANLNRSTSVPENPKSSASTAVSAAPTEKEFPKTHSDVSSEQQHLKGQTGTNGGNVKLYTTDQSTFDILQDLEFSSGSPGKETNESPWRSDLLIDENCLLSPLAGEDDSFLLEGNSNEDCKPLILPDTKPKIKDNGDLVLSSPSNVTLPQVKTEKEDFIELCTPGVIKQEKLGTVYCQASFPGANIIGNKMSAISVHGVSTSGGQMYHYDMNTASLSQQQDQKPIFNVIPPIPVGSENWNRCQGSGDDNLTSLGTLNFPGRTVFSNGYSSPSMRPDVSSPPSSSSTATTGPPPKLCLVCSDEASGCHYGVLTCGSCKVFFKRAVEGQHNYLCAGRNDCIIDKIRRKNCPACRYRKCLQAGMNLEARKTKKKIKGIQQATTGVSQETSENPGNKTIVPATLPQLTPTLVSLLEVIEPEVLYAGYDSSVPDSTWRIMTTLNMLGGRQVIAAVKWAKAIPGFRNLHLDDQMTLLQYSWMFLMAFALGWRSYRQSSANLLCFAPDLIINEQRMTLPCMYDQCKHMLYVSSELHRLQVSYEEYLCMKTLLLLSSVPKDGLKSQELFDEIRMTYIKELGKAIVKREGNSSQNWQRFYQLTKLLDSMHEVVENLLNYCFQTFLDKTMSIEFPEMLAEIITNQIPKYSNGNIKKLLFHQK
In short: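 Antagonist-mode qHTS: compound titrations added to GRE-bla HeLa cells, then dexamethasone 2 nM final; 18 h, 37 C. CCF4 FRET fluorescence normalized to dexamethasone and DMSO; IC50 from Hill fit.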

[3] = qHTS assay for small molecule antagonists of peroxisome proliferator-activated receptor delta signaling (AID 588535; active means well fitted inhibition curve with a large enough effect in the signal ratio, with a control signal flat, not every such curve was filed as active; the % refers to the signal ratio;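 on max response: cells co-treated with a PPAR-delta agonist as stimulator during compound exposure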); conditions: HEK293T PPARd-UAS-bla, beta-lactamase FRET ratio, 18 h; 460 nm channel
In short: (§1)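 Antagonist-mode beta-lactamase reporter (GeneBLAzer PPAR-delta-UAS-bla) in HEK293T cells, 2% charcoal/dextran FBS, 4000 cells/well. Compound titrations, 18 h at 37 C; CCF4 ratio read, IC50 and efficacy from Hill fits.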

[4] = target: Peroxisome proliferator-activated receptor delta (Homo sapiens) (UniProt Q03181); experiment: as above
Peroxisome proliferator-activated receptor delta (Homo sapiens), sequence (Q03181 whole entry, looked up): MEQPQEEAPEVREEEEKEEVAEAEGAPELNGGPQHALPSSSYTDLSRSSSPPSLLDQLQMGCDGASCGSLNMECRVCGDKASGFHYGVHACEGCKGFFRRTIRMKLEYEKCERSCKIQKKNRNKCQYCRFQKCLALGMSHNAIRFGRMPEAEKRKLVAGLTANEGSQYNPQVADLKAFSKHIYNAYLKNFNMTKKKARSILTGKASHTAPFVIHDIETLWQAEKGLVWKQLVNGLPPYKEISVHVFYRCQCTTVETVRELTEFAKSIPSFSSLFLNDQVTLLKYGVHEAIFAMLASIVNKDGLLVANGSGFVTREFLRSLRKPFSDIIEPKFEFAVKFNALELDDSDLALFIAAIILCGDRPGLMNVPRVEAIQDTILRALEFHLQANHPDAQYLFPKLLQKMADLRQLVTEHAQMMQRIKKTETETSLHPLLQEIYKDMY
In short: as §1

[5] = target: Peroxisome proliferator-activated receptor gamma (Homo sapiens) (UniProt P37231); experiment: qHTS assay for small molecule agonists of peroxisome proliferator-activated receptor gamma signaling (AID 588536; active means well fitted curve in the direction sought with a large enough effect in the signal ratio, with a control signal flat, not every such curve was filed as active; the % refers to the signal ratio)
Peroxisome proliferator-activated receptor gamma (Homo sapiens), sequence (P37231 whole entry, looked up): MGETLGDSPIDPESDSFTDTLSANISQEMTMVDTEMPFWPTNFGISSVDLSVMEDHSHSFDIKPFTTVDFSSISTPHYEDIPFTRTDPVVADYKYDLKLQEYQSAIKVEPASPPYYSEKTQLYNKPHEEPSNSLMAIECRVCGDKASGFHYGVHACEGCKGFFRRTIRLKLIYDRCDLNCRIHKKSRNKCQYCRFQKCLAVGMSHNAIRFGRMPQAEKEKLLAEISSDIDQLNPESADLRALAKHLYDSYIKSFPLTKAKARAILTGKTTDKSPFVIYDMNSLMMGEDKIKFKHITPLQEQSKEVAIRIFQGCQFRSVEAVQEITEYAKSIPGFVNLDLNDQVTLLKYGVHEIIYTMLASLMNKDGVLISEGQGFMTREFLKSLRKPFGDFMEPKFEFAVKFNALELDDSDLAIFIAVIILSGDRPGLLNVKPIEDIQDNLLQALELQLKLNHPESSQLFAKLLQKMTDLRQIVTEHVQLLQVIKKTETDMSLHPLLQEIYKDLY
In short: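 PPAR-gamma-UAS-bla HEK293 cells in medium with 1% charcoal/dextran-treated FBS were exposed to compounds for 16 h at 37 C. Beta-lactamase activity was read with CCF4 substrate (405 nm excitation, 460/530 nm emission).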

[6] = target: Peroxisome proliferator-activated receptor gamma (Homo sapiens) (UniProt P37231); experiment: qHTS assay for small molecule antagonists of peroxisome proliferator-activated receptor gamma signaling (AID 588537; active means well fitted inhibition curve with a large enough effect in the signal ratio, with a control signal flat, not every such curve was filed as active; the % refers to the signal ratio;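 further: reporter cells co-stimulated with 50 nM rosiglitazone agonist during compound treatment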)
In short: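 PPARγ-UAS-bla HEK293 cells (3000/well) in 1% charcoal/dextran-stripped FBS are treated with compound, then stimulated with 50 nM rosiglitazone for 16 h at 37 °C. Read-out is CCF4 β-lactamase fluorescence after 2 h at RT. IC50 comes from Hill fits normalised to rosiglitazone and DMSO.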

[7] = qHTS assay for small molecule agonists of retinoid X receptor alpha signaling (AID 588544; calls by dose curve); conditions: HEK293T RXRa-UAS-bla, beta-lactamase reporter, 18 h; 530 nm emission
[8] = target: Retinoic acid receptor RXR-alpha (Homo sapiens) (UniProt P19793); experiment: as above
Retinoic acid receptor RXR-alpha (Homo sapiens), sequence (P19793 whole entry, looked up): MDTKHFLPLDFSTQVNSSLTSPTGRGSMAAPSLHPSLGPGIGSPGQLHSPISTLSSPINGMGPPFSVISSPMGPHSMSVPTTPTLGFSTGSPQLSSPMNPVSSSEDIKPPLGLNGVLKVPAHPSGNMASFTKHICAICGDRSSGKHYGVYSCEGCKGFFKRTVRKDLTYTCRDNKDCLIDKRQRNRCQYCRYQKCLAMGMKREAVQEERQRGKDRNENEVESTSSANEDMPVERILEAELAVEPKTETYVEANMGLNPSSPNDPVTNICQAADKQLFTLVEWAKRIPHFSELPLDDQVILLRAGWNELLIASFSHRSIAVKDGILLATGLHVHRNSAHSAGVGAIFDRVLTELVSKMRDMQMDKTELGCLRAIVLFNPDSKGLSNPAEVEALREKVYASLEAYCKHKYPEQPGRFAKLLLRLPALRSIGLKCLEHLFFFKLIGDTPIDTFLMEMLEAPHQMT

[9] = target: Thyroid hormone receptor beta (Homo sapiens) (UniProt P10828); experiment: qHTS assay for small molecule agonists of thyroid hormone receptor beta signaling (AID 588545; calls by dose curve)
Thyroid hormone receptor beta (Homo sapiens), sequence (P10828 whole entry, looked up): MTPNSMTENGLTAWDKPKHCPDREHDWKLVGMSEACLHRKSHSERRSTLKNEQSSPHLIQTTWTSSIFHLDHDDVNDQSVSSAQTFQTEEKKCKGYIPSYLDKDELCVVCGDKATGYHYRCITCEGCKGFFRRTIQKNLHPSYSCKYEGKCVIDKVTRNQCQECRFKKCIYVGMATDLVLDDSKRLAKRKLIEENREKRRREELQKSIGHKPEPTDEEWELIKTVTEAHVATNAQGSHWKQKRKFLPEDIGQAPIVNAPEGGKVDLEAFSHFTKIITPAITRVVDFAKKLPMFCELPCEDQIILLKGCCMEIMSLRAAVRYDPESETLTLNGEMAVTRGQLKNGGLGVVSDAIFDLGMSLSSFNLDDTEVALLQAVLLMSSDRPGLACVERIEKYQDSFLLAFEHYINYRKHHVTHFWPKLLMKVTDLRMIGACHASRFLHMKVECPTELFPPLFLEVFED
In short: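 TR-UAS-bla GripTite HEK 293 cells (2500/well, medium with 2% charcoal/dextran FBS) were treated in agonist mode for 18 h at 37 C, titrated. Beta-lactamase was read by CCF4 ratio after 2 h; normalized to 10 nM T3 (100%) and DMSO, Hill-fitted for EC50 and efficacy.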

[10] = qHTS assay for small molecule antagonists of retinoid X receptor alpha signaling (AID 588546; active means well fitted inhibition curve with a large enough effect in the signal ratio, with a control signal flat, not every such curve was filed as active; the % refers to the signal ratio;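 further: cells stimulated with 9-cis-retinoic acid as agonist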); conditions: HEK293T RXRa-UAS-bla, beta-lactamase ratio, antagonist mode; measured here: W530 green channel, cytotoxicity proxy
In short: (§2)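 Beta-lactamase reporter inhibition, read as CCF4 fluorescence ratio (ex 405, em 460/530 nm) after 2 h at RT. HEK293T UAS-bla cells, 2500/well, were stimulated with 9-cis-RA at 500 or 100 nM final alongside test compound for 18 h at 37 C.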

[11] = target: Retinoic acid receptor RXR-alpha (Homo sapiens) (UniProt P19793); experiment: as above; conditions: HEK293T RXRa-UAS-bla, beta-lactamase ratio, antagonist mode
In short: as §2

Compound: Cc1cc(-n2nc3ccc(Cl)cc3n2)c(O)c(C(C)(C)C)c1
- Potency [1]: inactive

Compound: CCOc1ccc(C(=O)OCCN(CC)CC)cc1
- Potency [1]: inactive

Compound: COC(=O)c1ccccc1C(=O)c1ccc(OCCN2CCCCC2)cc1
- Potency [1]: inactive

Compound: CCOC(=O)[C@H](CCc1ccccc1)N[C@@H](C)C(=O)N1CCC[C@H]1C(=O)O
- Potency [1]: inactive

Compound: O=c1[nH]c2cc(C(F)(F)F)c(N3CCOCC3)cc2n(CP(=O)(O)O)c1=O
- Potency [1]: inactive

Compound: CN1C[C@@H]2C[C@H]1CN2c1cc2c(cc1F)c(=O)c(C(=O)O)cn2C1CC1
- Potency [1]: inactive

Compound: NCc1ccc(S(N)(=O)=O)cc1
- Potency [1]: inactive

Compound: Cc1ncc(CO)c(CN)c1O
- Potency [1]: inactive

Compound: O=C(O)Cn1c(C(=O)Nc2nc(-c3ccccc3Cl)cs2)cc2ccccc21
- Potency [1]: 79.4 µM (active)

Compound: Cc1c(I)c(=O)n(-c2ccccc2)n1C
- Potency [1]: inactive

Compound: Cc1[nH]c(C)c(Cl)c(=O)c1Cl
- Potency [1]: inactive

Compound: NC(=O)NC1NC(=O)NC1=O (stereo unspecified)
- Potency [1]: inactive

Compound: O=C(O)Cc1ccc(CCNS(=O)(=O)c2ccc(Cl)cc2)cc1
- Potency [1]: inactive

Compound: O=C(O)CNC(=O)c1ccccc1I
- Potency [1]: inactive

Compound: COc1ccc(C(=O)N2CCN(CC(=O)N3CCOCC3)CC2)cc1
- Potency [1]: inactive

Compound: COc1cc(O)cc(O)c1
- Potency [1]: inactive

Compound: N[C@@H](Cc1ccc(O)cc1)C(=O)O
- Potency [1]: inactive

Compound: OC(CCN1CCCC1)(c1ccccc1)C1CCCCC1 (stereo unspecified)
- Potency [1]: inactive

Compound: CN1CCN(C(=O)C2CCCCC2)CC1
- Potency [1]: inactive

Compound: COc1ccccc1OCC(O)CO (stereo unspecified)
- Potency [1]: inactive

Compound: CC1CCN(CCCC(=O)c2ccc(F)cc2)CC1
- Potency [1]: inactive

Compound: Nc1ncnc(Nc2ccccc2)n1
- Potency [1]: inactive

Compound: C=CCSCC1Nc2cc(Cl)c(S(N)(=O)=O)cc2S(=O)(=O)N1 (stereo unspecified)
- Potency [1]: inactive

Compound: O=c1[nH]cnc2nc[nH]c12
- Potency [1]: inactive

Compound: CCCOC(=O)c1ccc(N)cc1
- Potency [1]: inactive

Compound: Nc1ccncc1N
- Potency [1]: inactive

Compound: CC(CSC(=O)c1ccccc1)C(=O)N1C[C@@H](Sc2ccccc2)C[C@H]1C(=O)O (stereo partly specified)
- Potency [1]: inactive

Compound: Cc1c(NC(C)C)c(=O)n(-c2ccccc2)n1C
- Potency [1]: inactive

Compound: CC(C)CCCC(C)CCCC(C)CCCCC(C)CCCC(C)CCCC(C)C (stereo unspecified)
- Potency [1]: inactive

Compound: C[N+]1(C)CCCC(OC(=O)C(O)(c2ccccc2)c2ccccc2)C1 (stereo unspecified)
- Potency [1]: inactive

Compound: CNCc1ccccc1
- Potency [1]: inactive

Compound: Cc1c(C)c2c(c(C)c1OC(=O)c1cccnc1)CC[C@@](C)(CCC[C@H](C)CCC[C@H](C)CCCC(C)C)O2
- Potency [1]: inactive

Compound: CC(=O)OC[C@H]1O[C@@](COC(C)=O)(O[C@H]2O[C@H](COC(C)=O)[C@@H](OC(C)=O)[C@H](OC(C)=O)[C@H]2OC(C)=O)[C@@H](OC(C)=O)[C@@H]1OC(C)=O
- Potency [1]: inactive

Compound: C[C@@H]1O[C@@H](OC[C@H]2O[C@@H](Oc3c(-c4ccc(O)c(O)c4)oc4cc(O)cc(O)c4c3=O)[C@H](O)[C@@H](O)[C@@H]2O)[C@H](O)[C@H](O)[C@H]1O
- Potency [1]: inactive

Compound: CC(=O)Oc1cccc(C)c1
- Potency [1]: inactive

Compound: Cc1cc(O)cc(C)c1Cl
- Potency [1]: inactive
- outcome [2]: inactive
- max response [3]: 24.1%
- outcome [4]: inactive
- outcome [5]: inactive
- outcome [6]: inactive
- max response [7]: -3.04%
- outcome [8]: inactive
- outcome [9]: inactive
- max response [10]: -7.57%
- max response [11]: 1.2% (inactive)

Reference: PubChem BioAssay (NCATS)
